Assay outcomes from PubChem.
TTR transcr act = TTR transcription activation, primary screen | SH-SY5Y TTR promoter Gaussia luciferase, luminescence; 100% = recombinant luciferase protein wells | AID 1117267 | activation, % at 16.7 µM | actives 1.3% (n = 92,000);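 active means activation above the mean of all tested compounds plus 3 SD, cut at about 9.5% in these data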;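 further: cells exposed to compounds for one day before reading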
HuH7 TTR inh = decreases TTR transcription in HuH7 cells in activator counter-screen; AID 1117279; actives 4% (n = 1,100); HuH7 TTR promoter-Gaussia luciferase reporter, luminescence; inhibition, % at 16.7 µM; shares compounds with TTR transcr act;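 active means average inhibition above the solvent-only control wells' mean plus 3 SD, cut at about 15% in these data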;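 further: inhibitors lower well luminescence so higher value means more inhibition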
TTR act confirm = confirmation of human transthyretin transcription activators; SHSY5Y TTR promoter Gaussia luciferase, luminescence; 100% = purified Lucia enzyme wells, no cells; shares compounds with TTR transcr act; 1,100 tested, under 10 active; AID 1117280; activation, % at 16.7 µM;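 active means mean activation above a set limit taken from the earlier primary screen, cut at about 11% in these data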
A number is an active result; – = inactive. This excerpt belongs to a sample that is enriched for hits.

SMILES	TTR transcr act	others
CCc1ccc(NC(=O)CN(c2ccc(OC)cc2)S(=O)(=O)c2c(C)nn(C)c2C)cc1	–
COc1ccc(-c2noc(-c3cccs3)n2)cc1OC	22.3	HuH7 TTR inh=34.5;TTR act confirm=–
COc1ccc(C(CNC(=O)c2cccc(NC(=O)c3cccs3)c2)N2CCCC2)cc1 (centres undefined)	–
CCC[C@H]1[C@@H](OC(=O)NC(CC)CC)CC[C@@]23CCCN2C(=O)CCC[C@@H]13	–
OCC1OC(Oc2c(Br)cc(Br)cc2Br)C(O)C(O)C1O (centres undefined)	–
O=C1CCCC/C1=C/Nc1cccc(C(F)(F)F)c1	–
Cc1ccc(C2N(c3ccc(Cl)cc3)C(=O)N3CCCN23)cc1 (centres undefined)	–
CC(=O)c1cnc2nc(C)nn2c1C	–
CC1O[C@@H](O[C@H](C)CC[C@@H](C)O[C@H]2OC(C)[C@@H](O)C[C@H]2O)C(O)C[C@H]1O (some centres undefined)	14	HuH7 TTR inh=–;TTR act confirm=–
Cc1ccc(/C=N/NC(=O)c2nnn(-c3nonc3N)c2C(C)C)o1	–
Cc1ccc(CC(=O)NC(C)CCc2ccccc2)cc1 (centres undefined)	–
O=C(CCS(=O)(=O)c1ccc(Cl)cc1)N1CCN(c2ccc(F)cc2)CC1	–
COC(=O)CNC(=O)CN1C(=O)N(c2cccc(Cl)c2)C(N(O)C(=O)Nc2cccc(Cl)c2)C1(C)C (centres undefined)	10.1	HuH7 TTR inh=–;TTR act confirm=–
COC(=O)c1cc(-c2cccc3c2sc2ccccc23)c(=O)n2c1CCC2	–
CC(C)(C)CC(=O)NCc1ccc(F)cc1	15	HuH7 TTR inh=–;TTR act confirm=–
Cc1noc(C)c1COc1ccc(C(=O)Nc2ccccc2)cc1	–
Cc1ccc(C)c(OCC(=O)O/N=C(\N)c2cccnc2)c1	–
C[C@@H](N)P(=O)(O)C[C@H](Cc1ccccc1)C(=O)O	–
CCCC1CCC2(CC1)CCC2OC(=O)Nc1ccc2c(c1)OCO2 (centres undefined)	–
CC(C)n1nc(C(=O)N2CCN(S(=O)(=O)c3cccs3)CC2)c2ccccc2c1=O	–
O[C@H]1C[C@H](c2ccccc2)N(CC2CCCCC2)C[C@@H]1n1cc(-c2ccc(F)cc2)nn1	–
COc1ccc(N(C(=O)Cc2cccs2)C(C(=O)NC2CCCC2)c2ccncc2)cc1 (centres undefined)	18	HuH7 TTR inh=–;TTR act confirm=–
COc1cccc(CN[C@@H]2CC[C@@]34CCCN3C(=O)CCC[C@H]4C2)c1	–
O=C/C(=C\Nc1ccccn1)c1nc2cc(Cl)ccc2o1	–
O=C(Cc1ccc(Br)cc1)Nc1ccc(Cl)cc1	–
SMILES	TTR transcr act	others
Cc1cc(C)n(CCOc2ccc(Br)cc2)n1	10	HuH7 TTR inh=–;TTR act confirm=–
O=c1[nH][nH]c2ccccc2c1=O	–
CCC1(CC)C(=O)Nc2ccccc21	–
OC(c1ccccc1)(c1ccccc1)c1cnc2ccccn12	–
COc1ccc(Cl)cc1CN1CCOCC1	–
O=C(CSCc1ccc(C(=O)O)cc1)Nc1ccc2ccccc2c1	–
COc1ccc(C(C)=O)cc1COC(=O)c1ccc(OCc2c(C)noc2C)cc1	–
C#CCNC(=O)C[C@H]1C[C@@]2(C(=O)OC)C(=C[C@H](COCc3ccccc3)O[C@@H]2C)N(CCc2ccc(OC)c(OC)c2)C1=O	–
O=C(CSc1nc2ccccc2o1)NCC1CCCO1 (centres undefined)	–
O=S(=O)(Nc1cccc(-c2nnco2)c1)c1ccc(F)cc1F	–
O=C(NCc1ccccc1)c1ccc(CO)cc1	–
O=C(CN(Cc1ccco1)Cc1cccs1)N1CCN(S(=O)(=O)c2cccc(F)c2)CC1	–
CCCOc1ccc(F)cc1-c1cc(C(=O)NCc2ccco2)[nH]n1	–
COC(C)(C)[C@H](O)COc1c2ccoc2cc2oc(=O)ccc12	12.7	HuH7 TTR inh=–;TTR act confirm=–
CC(C)CNC(=S)N(CCCN(C)C)Cc1cc2cc3c(cc2[nH]c1=O)OCCO3	–
CN(C)c1ccc(CC(=O)N2CCCC(c3cc(C(=O)Nc4ccccc4)no3)C2)cc1 (centres undefined)	–
O=c1ccn([C@@H]2O[C@H](CNCc3ccc(-n4cccn4)cc3)[C@@H](O)[C@H]2O)c(=O)[nH]1	–
O=C(COC(=O)/C=C/c1ccc(Cl)cc1)NC1CCCC1	–
CCCCCCCNC(=O)C1(CC2CC(c3cccc(Br)c3)=NO2)CCN(C(=O)c2ccccc2)CC1 (centres undefined)	17	HuH7 TTR inh=–;TTR act confirm=–
COC(=O)[C@]12C[C@H](CC(=O)N3CCC(c4ccccc4)CC3)C(=O)N(Cc3ccc(Cl)cc3Cl)C1=C[C@H](COCc1ccccc1)O[C@@H]2C	–
CSCC(=O)Nc1cc(C)on1	–
CCN(CC(=O)NCc1cccs1)C(=O)c1cccc(S(=O)(=O)N(C)C)c1	–
Cc1ccc(C2CC(c3ccccc3)=NN2C(=S)Nc2ccccc2)o1 (centres undefined)	11	HuH7 TTR inh=25;TTR act confirm=–
Cc1ccc(SCc2nc(N)nc(Nc3ccccc3C)n2)c(C)c1	32	HuH7 TTR inh=–;TTR act confirm=–
COc1ccc(S(=O)(=O)N2CCCOC2CNC(=O)C(=O)NCc2ccco2)cc1 (centres undefined)	–
SMILES	TTR transcr act	others
Cc1ccc([N+](=O)[O-])cc1N=C(c1ccc([N+](=O)[O-])cc1)N1CCOCC1	–
COc1cc(Br)c(C(C)NC(=O)c2cccc(Br)c2)cc1OC (centres undefined)	–
O=C(Nc1cccc(C(F)(F)F)c1)O[C@@H]1CC[C@@]23CCCN2C(=O)CCC[C@H]3C1	–
N=c1c2ccccc2nc2n1CCCCCCCCCCC2	–
Cc1ccc(N/C=C2\CCCCC2=O)c(C)c1	–
C[C@H]1[C@@H](OC(=O)Nc2cccc(C(F)(F)F)c2)CC[C@@]23CCCN2C(=O)CCC[C@@H]13	–
C[C@H]1[C@@H](OC(=O)NCc2ccco2)CC[C@@]23CCCN2C(=O)CCC[C@@H]13	–
O=C(NCc1ccccn1)c1ccc(Cl)cc1Cl	–
NC(=O)C1CC(=O)N(CCc2ccc(F)cc2)C1 (centres undefined)	–
COC(=O)c1ccccc1NC(=O)NC1CCCC1	15	HuH7 TTR inh=–;TTR act confirm=–
CCOC(=O)[C@@H]1[C@H]2COc3cc(OC)ccc3[C@H]2N2C(=O)N(c3ccc(C)cc3)C(=O)[C@]12C	–
Cc1ccn2c(=O)nc(SCC(=O)N3N=C(c4cccs4)CC3c3ccc(F)cc3)nc2c1 (centres undefined)	–
Cc1ccc(S(=O)(=O)N2CCN(c3ccc(C(=O)N4CCOCC4)cc3[N+](=O)[O-])CC2)cc1	–
COc1ccc(NS(=O)(=O)c2cccc(C(=O)O)c2)cc1	–
Cc1ccccc1CN1CCCCC(NC(=O)C2CCC2)C1=O (centres undefined)	–
CC1(C(=O)NCc2ccccc2)CCC(=O)N1CC(F)(F)F (centres undefined)	–
CCOC(=O)c1cc(-c2ccccc2)n(CC(=O)O)c1C	11	HuH7 TTR inh=–;TTR act confirm=–
CC1CCc2[nH]c3ccc(C(=O)N(C)CC(=O)Nc4ccccc4Br)cc3c2C1 (centres undefined)	31	HuH7 TTR inh=–;TTR act confirm=–
COc1ccc(C)cc1NC(=O)COC(=O)C1CCN(C(=O)c2ccc(Cl)cc2)CC1	15	HuH7 TTR inh=–;TTR act confirm=–
S=c1[nH]nc(-c2cc(-c3ccccc3)n[nH]2)n1/N=C/c1cccs1	–
Cc1ccccc1CNC1CCC12CCC(c1ccccc1)CC2 (centres undefined)	–
